# Granule exo inh: lytic granule exocytosis inhibition; TALL-104 LAMP-1 surface exposure, flow cytometry; cells stimulated with thapsigargin and PMA; 0.66% of 360,000 active; inhibition, % at 10 µM;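 active = inhibition above about 55%, limit read from the data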
# ABCB6 inh MLPCN: inhibitors of human ABC transporter ABCB6 | fluorescence ratio to DMSO, % at 10 µM | K562-ABCB6 porphyrin accumulation, flow cytometry, 1 h; active compounds read low | 0.19% of 360,000 active;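 active = fluorescence ratio to DMSO below 75%, the collection mean minus 3 SD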;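 also: signal is porphyrin accumulated inside mitochondria; 100% equals median channel fluorescence of DMSO control wells; lower ratio means ABCB6 inhibition with less porphyrin fluorescence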
# PG9 Ab binder: binds the HIV-1 gp120 antibody PG9 | 0.43% of 360,000 active | TR-FRET gp120-PG9 antibody binding | inhibition, % at 6.7 µM | AID 624416; in the data active = inhibition above about 8.5%
# VLA-4 inh: inhibition in a human VLA-4 binding assay; P13612; VLA-4 expressing cells, ligand binding flow cytometry; inhibition, % (about 7 µM as worked out from the volumes in the protocol); 0.2% of 330,000 active; in the data active = inhibition above about 50%
# Rev-erbA mod: modulates human Rev-erb alpha binding to DNA | P20393 | Rev-erbα–FITC-DNA binding, fluorescence polarization, 90 min | activity, % at 10 µM | 0.79% of 370,000 active | AID 1259318;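 active = activity above about 14%, limit read from the data; passing the limit was not always enough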;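 also: 0% = DMSO wells with 35 nM protein and 100% = DMSO wells with 750 nM protein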
# Granule exo CP1: lytic granule exocytosis inhibition. inhibition, % at 10 µM. shares compounds with Granule exo inh. 11% of 1,500 active. AID 651954. TALL-104 cells, LAMP-1 externalization, flow cytometry; stimulated with PMA plus thapsigargin; in the data active = inhibition above about 60%;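 also: 0% = stimulated vehicle wells and 100% = unstimulated wells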
# * = called active by the depositor; / = not tested or not shown. Sampled rows, rich in hits. Any-hit rate of the full collection: about 2%.
SMILES,Granule exo inh,ABCB6 inh MLPCN,PG9 Ab binder,VLA-4 inh,Rev-erbA mod,Granule exo CP1
CCN(c1ccccc1)S(=O)(=O)c1ccc(C(=O)N(CCCN(C)C)c2nc3cc4c(cc3s2)OCO4)cc1,70*,102,0,5,-5,3
O=C(NC(=S)Nc1ccc(CN2CCOCC2)cc1)c1ccc(-c2cccc(Cl)c2)o1,58*,96,-2,17,3,25
COC(=O)[C@]12C[C@H](CC(=O)NCc3cccc4ccccc34)C(=O)N(CCC3=CCCCC3)C1=C[C@H](COCc1ccccc1)O[C@@H]2C,/,/,0,/,1,/
COc1ccc(N(CC(=O)NCCC2=CCCCC2)S(=O)(=O)c2ccccc2)cc1OC,1,110,-2,4,0,/
Cc1cc(C)c(CN2CCN(CCCn3cnc(C(=O)Nc4ccc(C)c(C)c4)n3)CC2)c(C)c1,57*,97,-1,/,0,15
COc1ccccc1-n1c(SCC(=O)NCc2ccc3c(c2)OCO3)nc2cc([N+](=O)[O-])ccc21,95*,96,3,1,-2,0
CCc1ccc(NC(=O)NCC2CCN(Cc3cccc(Cl)c3)CC2)cc1,61*,98,-2,10,0,-4
CCOC(=O)c1c(-c2ccc(OC)cc2)oc2ccc(O)cc12,63*,95,-3,-3,10,-12
CCOc1ccc(NC(=O)C2C(c3ccccc3)C2(Cl)Cl)cc1 (configuration not stated),81*,101,-1,19,5,-14
O=C(NC1CCCCN(Cc2cccc(Cl)c2)C1=O)c1c(F)cccc1F (configuration not stated),/,/,/,/,4,/
O=C(NCCCN1CCN(c2ccc(F)cc2)CC1)NC12CC3CC(CC(C3)C1)C2,56*,88,0,9,-3,-4
COc1ccc(CCN2CCCC(CN(C)C(=O)c3cc(C)oc3C)C2)cc1 (configuration not stated),17,97,-1,6,0,/
CCCCCCCCN1C(=O)[C@@H](CC(=O)NCCCCc2ccccc2)C[C@@]2(C(=O)OC)C1=C[C@H](C(C)(C)C)O[C@@H]2C,/,/,0,/,0,/
COc1ccc2oc(=O)c(-c3nnc(N)s3)cc2c1,-14,101,-3,-7,0,/
CN(CC(=O)Nc1ccccc1C(F)(F)F)C(=O)C1=COCCO1,-2,92,1,12,-1,/
COCC#Cc1cnc2c(c1)C(=O)N([C@@H](C)CO)C[C@H](C)[C@H](CN(C)C(=O)c1ccc3c(c1)OCO3)O2,/,/,0,/,0,/
NC(=O)C1CCN(C(=O)CSc2ncccn2)CC1,-1,101,3,1,2,/
S=C(Nc1cccc(Br)c1)OC1CCC12CCC(c1ccccc1)CC2 (configuration not stated),/,/,/,/,2,/
COc1cccc(-c2cnc3c(NC(C)=O)cc(-c4ccccc4OC)cn23)c1,76*,99,1,/,0,94*
COc1ccc(NC(=O)CN(c2ccc(OC)c(Cl)c2)S(=O)(=O)c2ccccc2)cc1,56*,99,-1,18,0,-3
COC(=O)c1ccc(N2CCN(C)CC2)c(NC(=O)c2sc3ccccc3c2Cl)c1,78*,98,-3,8,-6,91*
O=S(=O)(/N=C(/Nc1nccs1)c1ccc(F)cc1)c1ccccc1,-2,96,-2,-3,1,/
NC(=O)SCC(=O)Nc1ccc(Cl)cc1,78*,124,2,5,-7,-6
CC(C)Oc1cccc(C(=O)Nc2ccccc2N2CCOCC2)c1,1,91,0,2,-3,/
COC(=O)[C@H](C(C)C)N(Cc1cn(Cc2ccccc2)nn1)S(=O)(=O)c1ccccc1Br,/,/,/,/,2,/
SMILES,Granule exo inh,ABCB6 inh MLPCN,PG9 Ab binder,VLA-4 inh,Rev-erbA mod,Granule exo CP1
CCN(CC)CCNc1ncnc2c1sc1nc(N3CCCC3)c3c(c12)CC(C)(C)OC3,56*,96,-3,18,2,1
Cc1ccc(C(=O)NC2CCCCN(C(C)C)C2=O)cc1 (configuration not stated),/,/,/,/,11,/
Cc1cccc(S(=O)(=O)Nc2ccc(-c3nc4ccc(C)cc4s3)cc2)c1,75*,92,-1,4,3,-11
O=C(c1ccc(Br)cc1)C(CN1CCOCC1)c1ccccc1 (configuration not stated),67*,89,-1,14,1,-10
CC1(C)OC(=O)C(OCC2CC2)=C1c1ccc(S(C)(=O)=O)cc1,/,/,/,/,-4,/
COC(=O)C1CN(CCO)CCS(=O)(=O)N1Cc1cn(Cc2ccccc2Br)nn1 (configuration not stated),/,/,/,/,2,/
COc1ccccc1N(CC(=O)Nc1cccc(C(F)(F)F)c1)S(C)(=O)=O,80*,101,-2,4,3,-10
O=C(CSc1nc2ccccc2s1)N1c2ccccc2Sc2ccccc21,62*,94,0,5,4,2
CN(C)S(=O)(=O)c1cccc(NC(=O)c2ccc(COc3ccccc3)cc2)c1,58*,93,0,8,3,10
